# Unmarked numbers belong to inactive results. Entries that show only a call come without a potency. For some of these results: Potency and affinity values are given separately. Calls of active or inactive are those of the source. Unless noted, no rule for the calls is given here.
# What was measured:
# [1] = antimalarial activity against Dd2 strain (AID 2302;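 active = growth inhibition above 50% at the single 2 µM test dose, taken to imply half-maximal potency below 2 µM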); conditions: P. falciparum Dd2 in RBCs, LDH growth readout, 72 h; at 2 µM; hits give high values
# [2] = human hepatoma cell viability loss – ATP luminescence, cytotoxicity control for P. falciparum antimalarial project, primary screen (AID 2303;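 active = inhibition above 50%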); conditions: HepG2 viability, 24-48 h, at 10 µM, hits give high values
# [3] = biological target: L-lactate dehydrogenase (Plasmodium falciparum (isolate CDC / Honduras)) (UniProt Q27743); assay: PfLDH activity inhibition – cell lysate, 3D7 strain, counter-screen for P. falciparum growth inhibition project (AID 2304); conditions: P. falciparum 3D7 crude extract, LDH APAD/NBT absorbance; at 2 µM; hits give high values
# Chain of L-lactate dehydrogenase (Plasmodium falciparum (isolate CDC / Honduras)) (Q27743 whole entry, looked up): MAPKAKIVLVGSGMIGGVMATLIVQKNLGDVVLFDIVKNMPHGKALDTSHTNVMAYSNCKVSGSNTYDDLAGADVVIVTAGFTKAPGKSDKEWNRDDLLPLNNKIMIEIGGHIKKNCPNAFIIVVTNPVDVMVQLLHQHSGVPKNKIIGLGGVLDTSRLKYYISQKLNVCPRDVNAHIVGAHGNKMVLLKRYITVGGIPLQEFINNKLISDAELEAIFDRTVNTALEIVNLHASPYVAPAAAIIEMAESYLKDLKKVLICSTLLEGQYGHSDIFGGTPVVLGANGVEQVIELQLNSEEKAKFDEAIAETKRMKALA
# [4] = inhibition of 3D7 malaria parasite growth – strain 3D7 (AID 2306); conditions: P. falciparum 3D7 erythrocytic growth, LDH absorbance, 72 h; at 2 µM; hits give high values
# [5] = biological target: Calcium-dependent protein kinase 1 (Plasmodium falciparum (isolate 3D7)) (UniProt P62344); assay: PfCDPK1 kinase inhibitors, biochemical, TCAMS library (AID 1159585; cut-off not given, nearly all actives have IC50 up to about 0.98 µM;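 also: inhibitors leave more ATP so luminescence rises with inhibition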); conditions: recombinant PfCDPK1, Kinase-Glo ATP depletion luminescence
# Chain of Calcium-dependent protein kinase 1 (Plasmodium falciparum (isolate 3D7)) (P62344 whole entry, looked up): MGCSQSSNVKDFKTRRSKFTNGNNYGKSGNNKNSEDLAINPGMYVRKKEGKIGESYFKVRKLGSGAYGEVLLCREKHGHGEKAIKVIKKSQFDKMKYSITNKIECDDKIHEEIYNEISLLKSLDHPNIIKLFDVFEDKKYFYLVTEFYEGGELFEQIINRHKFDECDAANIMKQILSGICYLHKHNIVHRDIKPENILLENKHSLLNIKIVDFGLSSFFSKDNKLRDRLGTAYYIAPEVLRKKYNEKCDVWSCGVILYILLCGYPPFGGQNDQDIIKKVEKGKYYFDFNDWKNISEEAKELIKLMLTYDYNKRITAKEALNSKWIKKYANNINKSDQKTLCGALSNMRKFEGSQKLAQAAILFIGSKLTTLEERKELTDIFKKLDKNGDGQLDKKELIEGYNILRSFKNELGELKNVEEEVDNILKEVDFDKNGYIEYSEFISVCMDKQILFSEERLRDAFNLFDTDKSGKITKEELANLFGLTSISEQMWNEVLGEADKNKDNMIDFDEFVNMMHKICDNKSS
# [6] = biological target: Plasmodium falciparum protein kinase 6 (PK6, PF3D7_1337100) (UniProt Q8IDW1); assay: PfPK6 kinase inhibitors, biochemical, TCAMS library (AID 1159586); conditions: recombinant PfPK6, Kinase-Glo ATP depletion luminescence
# Chain of Plasmodium falciparum protein kinase 6 (PK6, PF3D7_1337100) (Q8IDW1 1-305): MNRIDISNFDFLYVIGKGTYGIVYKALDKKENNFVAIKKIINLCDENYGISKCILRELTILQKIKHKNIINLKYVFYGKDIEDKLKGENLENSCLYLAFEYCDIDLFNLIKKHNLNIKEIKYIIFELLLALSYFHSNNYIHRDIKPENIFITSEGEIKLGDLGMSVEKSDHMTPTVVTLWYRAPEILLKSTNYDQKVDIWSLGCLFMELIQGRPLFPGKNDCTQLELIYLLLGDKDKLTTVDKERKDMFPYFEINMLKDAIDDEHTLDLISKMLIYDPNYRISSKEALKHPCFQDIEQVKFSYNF
# [7] = biological target: Protein kinase 7 (PK7), Plasmodium falciparum 3D7 (PF3D7_0213400) (UniProt Q7YTF7); assay: inhibition of Plasmodium PK7 catalytic activity – biochemical, TCAMS antimalarial set, Kinase-Glo luminescence (AID 1159587); conditions: recombinant PfPK7, Kinase-Glo ATP depletion luminescence
# Chain of Protein kinase 7 (PK7), Plasmodium falciparum 3D7 (PF3D7_0213400) (Q7YTF7 1-343): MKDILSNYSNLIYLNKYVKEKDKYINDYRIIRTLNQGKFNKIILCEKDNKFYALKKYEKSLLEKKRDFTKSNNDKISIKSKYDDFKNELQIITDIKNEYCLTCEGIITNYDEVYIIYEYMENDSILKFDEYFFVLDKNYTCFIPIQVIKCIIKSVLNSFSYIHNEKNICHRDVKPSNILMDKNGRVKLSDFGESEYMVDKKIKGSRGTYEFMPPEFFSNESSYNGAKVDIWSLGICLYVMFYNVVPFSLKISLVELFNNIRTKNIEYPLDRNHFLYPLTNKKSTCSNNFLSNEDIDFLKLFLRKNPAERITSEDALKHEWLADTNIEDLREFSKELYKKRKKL
# [8] = biological target: Calcium-dependent protein kinase 4 (Plasmodium falciparum (isolate 3D7)) (UniProt Q8IBS5); assay: PfCDPK4 kinase inhibitors, biochemical, TCAMS library (AID 1159588; cut-off not given, nearly all actives have IC50 up to about 0.91 µM); conditions: recombinant PfCDPK4, Kinase-Glo ATP depletion luminescence
# Chain of Calcium-dependent protein kinase 4 (Plasmodium falciparum (isolate 3D7)) (Q8IBS5 whole entry, looked up): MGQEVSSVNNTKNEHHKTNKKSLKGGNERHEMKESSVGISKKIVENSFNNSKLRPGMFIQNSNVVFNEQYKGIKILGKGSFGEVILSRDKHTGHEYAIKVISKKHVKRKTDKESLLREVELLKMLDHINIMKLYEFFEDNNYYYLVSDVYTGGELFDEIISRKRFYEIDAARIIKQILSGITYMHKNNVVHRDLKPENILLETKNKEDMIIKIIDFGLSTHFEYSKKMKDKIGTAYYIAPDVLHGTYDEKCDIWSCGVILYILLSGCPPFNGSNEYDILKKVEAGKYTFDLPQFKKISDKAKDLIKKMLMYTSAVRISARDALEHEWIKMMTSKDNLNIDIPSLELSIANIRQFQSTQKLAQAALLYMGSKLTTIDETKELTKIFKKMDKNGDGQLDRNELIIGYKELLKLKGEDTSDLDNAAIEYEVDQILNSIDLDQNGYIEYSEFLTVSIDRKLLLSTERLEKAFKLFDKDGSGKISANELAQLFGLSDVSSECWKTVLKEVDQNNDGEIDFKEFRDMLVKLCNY
SMILES,growth inhibition [1],inhibition [2],inhibition [3] [%],growth inhibition [4],outcome [5],outcome [6],outcome [7],outcome [8]
CN1CCC(N(Cc2ccc(N3CCN(Cc4c[nH]c5ccc(Cl)cc45)CC3)nc2)C2CC2)CC1,76% (active),96% (active),-2,100% (active),inactive,inactive,inactive,inactive
O=C(Nc1ccc(Cl)c(Cl)c1)N(Cc1ccccc1Br)C1CCNCC1,8%,13%,7,96% (active),inactive,inactive,inactive,inactive
O=C(N[C@@H](Cc1ccccc1)C(=O)NC1CCCc2ccccc21)c1ccc(O)c(-c2ccc(Cl)c(Cl)c2)c1 (stereo not given in full),99% (active),-3%,-8,97% (active),inactive,inactive,inactive,inactive
O=C(NCc1ccc(F)cc1)c1cc(Br)cc(N2CCN(c3ccncc3)CC2)c1,59% (active),36%,-2,80% (active),inactive,inactive,inactive,inactive
CCN(CC)CC(O)c1cc(-c2ccc(C)cc2)nc2c(C)cc(C)cc12 (stereo not given),99% (active),3%,1,100% (active),inactive,inactive,inactive,inactive
Cc1ccc2oc3cc(-c4nn[nH]n4)ccc3c(=O)c2c1,96% (active),2%,-6,97% (active),inactive,inactive,inactive,inactive
CCN(CC)CCCCNc1cc(-c2[nH]c(-c3c(Cl)cccc3Cl)nc2-c2ccc3cc(OC)ccc3c2)ccn1,93% (active),23%,-5,95% (active),inactive,inactive,inactive,inactive
Clc1ccc(-c2cc(-c3csc(Nc4ccncc4)n3)on2)cc1,99% (active),1%,3,100% (active),inactive,inactive,inactive,inactive
COc1cc(CCNc2nc(NCc3ccccc3-c3ccccc3)nc(N3CCC(N)CC3)n2)ccc1O,70% (active),25%,-4,100% (active),inactive,inactive,inactive,inactive
Cc1c(CCc2cccc(F)c2F)[nH]c2ccccc2c1=O,90% (active),41%,2,91% (active),inactive,inactive,inactive,inactive
COc1ccc2nccc([C@@H](O)CN3CCC(NC(=O)C(=Cc4ccc(C#N)cc4)c4ccc(-c5ccccc5)cc4)CC3)c2c1,84% (active),5%,-5,101% (active),inactive,inactive,inactive,inactive
COc1cc(NC(=O)/C=C/c2cc(F)cc(F)c2F)cc(OCCN2CCN(CCN3CCOCC3)CC2)c1,94% (active),21%,0,102% (active),inactive,inactive,inactive,inactive
COc1cccc(-c2ccc(C(=O)NC3CCN(Cc4ccc(C(C)(C)C)cc4)CC3)s2)c1,23%,43%,-2,85% (active),inactive,inactive,inactive,inactive
Cn1cnc(CCNC(=O)c2cccc(-c3csc(-c4nc5ccccc5[nH]4)c3)c2)c1,26%,33%,0,101% (active),inactive,inactive,inactive,inactive
Nc1ccc2nc(C=Cc3ccccc3)[nH]c2c1,89% (active),7%,1,92% (active),inactive,inactive,inactive,inactive
CC(C)(C)c1ccc(NC(=O)c2ccc(CN3CCCN(Cc4cccc(C#N)c4)CC3)cc2)cc1,12%,54% (active),-5,99% (active),inactive,inactive,inactive,inactive
CCCCCCc1cc(OC)c(OC)cc1C(C)Nc1ccnc2cc(Cl)ccc12 (stereo not given),79% (active),6%,-4,95% (active),inactive,inactive,inactive,inactive
C=CCOC(=O)N1CCC(CNCc2cccc(-c3ccc(-c4nc5ccccc5[nH]4)s3)c2)C1 (stereo not given),63% (active),9%,0,99% (active),inactive,inactive,inactive,inactive
COc1cc(C(=O)NC2CC(C)(C)N(C)C(C)(C)C2)ccc1-c1cc2cc(Cl)c(Cl)cc2[nH]1,36%,65% (active),1,89% (active),inactive,inactive,inactive,inactive
CC(C)(C)c1ccc(CN2CCCCC(NC(=O)c3cc(-c4cccc(Cl)c4)cs3)C2)cc1 (stereo not given),60% (active),11%,1,96% (active),inactive,inactive,inactive,inactive
